According to PubChem BioAssay AID1852 (Sanford-Burnham Center for Chemical Genomics, 2009):
In all, about 2,500 compounds went through this assay and about 1,100 (44%) were called active. The set was probably picked from earlier hits. The list shows a part of the results. Unmarked numbers belong to inactive results.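 How the source made its calls: active means inhibition above 50% at 4 µM in the single-point screen; inactive means inhibition of 50% or less.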

Test: blockers of TNF-a NF-kB luciferase induction – cell-based, HEK293T NF-kB-Luc, luminescence, selectivity assay for NOD1/NOD2 signaling inhibitor project, primary screen (AID 1852)
Details: TNF-a induced, 14 h, at 4 µM, hits give high values

Compound	inhibition
O=Cc1[nH]c2ccccc2c1N(C(=O)CCl)c1ccccc1	31.9%
N#CC1=C(N)N2C(=C(C#N)C1c1ccc(Br)cc1)Nc1ccccc12 (stereo not given)	86.9% (active)
CCCCCCCCCn1c2c(c(=N)c3c1CCC3)CCC2	74.8% (active)
CCOc1ccccc1NC(=O)CSc1nnc(Cc2cccn2C)n1-c1ccc(F)cc1	56.8% (active)
O=S(=O)(Nc1nc2ccccc2nc1Cl)c1ccc(Br)cc1	20.8%
Cc1ccc(C)c(SCC(=O)OC/C(O)=C(\C#N)c2nc3ccccc3[nH]2)c1	52.5% (active)
CCOc1ccc(NC(=O)c2ccc(CN3CCc4ccccc4C3)cc2)cc1	3%
CC1CCCC(NC(=O)NC(=O)CCl)C1C (stereo not given)	69.1% (active)
COc1ccc(CS(=O)/C(Cl)=C(/Cl)C(=O)Nc2ccc(OC)nc2)cc1 (stereo not given)	101% (active)
COc1ccccc1C1/C(=C(/O)c2ccc(OC(C)C)cc2)C(=O)C(=O)N1c1cc(C)on1 (stereo not given)	35.4%
O=c1cc(-c2ccccc2Cl)oc2c([N+](=O)[O-])c(O)cc(O)c12	105% (active)
Nc1nn2c(-c3ccccc3)cc(=O)[nH]c2c1N=Nc1ccc(Br)cc1	78.7% (active)
O=C1NC(=S)S/C1=C\c1cc2ccccc2nc1N1CCCCC1	42%
Cc1ccc(Sc2ccc(/C=C3/C(=O)NN(c4ccccc4)C3=O)o2)cc1	-8.6%
Cc1ccc(-c2n[nH]c(=S)n2/N=C/c2ccncc2)cc1	4.6%
O=C(O)CCSc1ncnc2sc(-c3ccccc3)cc12	43.8%
Brc1ccc2ncnc(NCc3cccnc3)c2c1	65.2% (active)
CCOC(=O)c1c(NC(=S)NCCc2ccccc2)sc2c1CC(C(C)C)OC2 (stereo not given)	82.3% (active)
CN(C)c1ccc(C(C(=O)NCc2ccccc2)N(Cc2ccco2)C(=O)c2snc(C(N)=O)c2N)cc1 (stereo not given)	11.8%
O=C1S/C(=C\c2ccc(O)c([N+](=O)[O-])c2)C(=O)N1Cc1cccc([N+](=O)[O-])c1	19.6%
COC(=O)CCS(=O)(=O)c1nc(-c2ccccc2)cc(C(F)(F)F)n1	55.5% (active)
CC(C)(C)c1nc(SCC(=O)Nc2nc3c(s2)CCCC3)c2ccccc2n1	-17.1%
O=C(COc1nsnc1N1CCOCC1)Nc1ccc(Br)cc1	4.1%
COc1cccc(N=Nc2ccc(O)c3ncccc23)c1	61% (active)

Compound	inhibition
COc1ccc(N=C2NC(=O)/C(=C/c3ccc(O)c(OC)c3)S2)cc1	70.8% (active)
CC1(C)CC(N2CCCC2)=CC(=[N+]2CCCCCC2)C1	34%
CCC1CCCCN1S(=O)(=O)c1ccc(NC(=O)c2ccncc2)cc1 (stereo not given)	9.7%
COc1ccc(CNc2ncnc3ccccc23)cc1	65.6% (active)
CCCCN(CC)c1nc(-c2ccncc2)nc2ccccc12	34.7%
COCCn1c(C)cc(C(=O)CSc2ncnc3sc4c(c23)CCC4)c1C	14.2%
COc1ccc(NS(=O)(=O)c2cccc(NC(=O)c3ccc(S(=O)(=O)N4CCCCCC4)cc3)c2)cc1	90.7% (active)
CCOc1ccc(Nc2nc(N)c3ccccc3n2)cc1	-144%
O=C(NC(NC(=S)Nc1ccccc1)C(Cl)(Cl)Cl)c1cccc(Cl)c1 (stereo not given)	23.1%
Cc1oc(-c2cccc3ccccc23)nc1CN1CCN(c2ncnc3ccccc23)CC1	43%
Clc1ccc(-c2csc3ncnc(NCCN4CCOCC4)c23)cc1	60.1% (active)
COc1cc(/C=N/NC(=O)c2ccc(COc3cc(C)ccc3C(C)C)cc2)cc(OC)c1O	40.7%
CC(C)(C)c1ccc(C(=O)N2CCCCCC2=O)cc1	69.6% (active)
C/C(=N\NC(=O)c1cc2ccccc2cc1O)c1cc2ccccc2o1	105% (active)
Cc1cccc(/C=N/NC(=O)c2cccc([N+](=O)[O-])c2)n1	97.4% (active)
Cc1c(C(=O)N/N=C/c2c(O)ccc3ccccc23)nnn1-c1nonc1N	89% (active)
Cc1nc([N+](=O)[O-])c(Br)n1Cc1ccc(Cl)c(Cl)c1	7.2%
C=CCN(C(=O)CCc1ccccc1OC)c1nc(-c2ccc(S(C)(=O)=O)cc2)cs1	-10.1%
Cc1ccc(NC(=O)CC(=O)c2ccc([N+](=O)[O-])cc2)cc1S(=O)(=O)Nc1cccc(Cl)c1	15.2%
Cc1nc2ccc(NC(=O)CCS(=O)(=O)c3ccccc3)cc2s1	-1.1%
C/C(=N\NC(=O)c1ccc(Cl)cc1)c1ccc(Br)s1	9.8%
Cc1ccc(C)c(NC(=O)c2ccccc2NS(=O)(=O)c2cc([N+](=O)[O-])ccc2C)c1	75.8% (active)
Cc1onc(-c2ccccc2Cl)c1C(=O)Nc1nnc(-c2ccc(Br)cc2)s1	-22.4%
CCCCCCCCn1c2c(c(=N)c3c1CCC3)CCCC2	79.5% (active)

Compound	inhibition
Cc1ccc[n+](CC(=O)Nc2ccc(Cl)c([N+](=O)[O-])c2)c1	-10%
Cc1ccc(C)c(OCC(=O)Nc2nc3ccc([N+](=O)[O-])cc3s2)c1C	43.5%
Cc1nc(N2CCC(C(N)=O)CC2)c2c(-c3cccs3)csc2n1	57.4% (active)
O=C(CN1CCc2cc3c(cc2C1)OCCCO3)Nc1c(F)cccc1F	-3.8%
Cc1c([N+](=O)[O-])c2ccc(O)cc2n1-c1ccccc1	60.9% (active)
COc1ccc(Br)cc1/C=C/c1ccc2cccc(O)c2n1	52.6% (active)
Fc1ccc(C2CCCN2Cc2nc(Cc3ccccc3F)no2)cc1 (stereo not given)	-0.4%
O=C(CCl)N1N=C(c2ccco2)CC1c1cccs1 (stereo not given)	56% (active)
COc1cccc(OCCOc2ccc(/C=C3/SC(=S)NC3=O)cc2)c1	-114%
Cc1c(N=C2C=CC(=O)c3ccccc32)c(=O)n(-c2ccccc2)n1C	76.4% (active)
C=CCn1c(O)c(N=NC(=S)Nc2cccc(OC)c2)c2ccccc21	12%
CCc1cc(C(=O)NC2CCCc3c2cnn3-c2cccc(C)c2C)n(C)n1 (stereo not given)	59.1% (active)
O=c1c(-c2ccc(Cl)cc2)coc2c(CN3CCCCC3)c(O)ccc12	37.4%
CCOC(=O)N=Nc1c2ccccc2c2nc3no[nH]c3nc12	105% (active)
O=C(NC(=S)N1CCN(c2ccc(Cl)cc2[N+](=O)[O-])CC1)c1cccs1	53.9% (active)
O=C(OCn1ncc(Br)c(Br)c1=O)c1ccc(F)cc1	86.5% (active)
COc1cccc(/C=C/c2ccc3ccccc3n2)c1OC(C)=O	-25.7%
Cn1c(O)c(N=NC(=S)Nc2ccccc2F)c2cc(S(=O)(=O)N3CCOCC3)ccc21	12.5%
COc1cc(/C=N/NC(=O)c2ccc(-c3ccccc3)cc2)cc(OC)c1OC	63.8% (active)
Oc1ccc(/C=N/Nc2nccnc2Cl)c(O)c1	39.8%
COc1ccc2cc3c(N)nn(C(=O)c4cccc([N+](=O)[O-])c4)c3nc2c1	65.4% (active)
O=C(/C(=C\c1ccccc1)c1nc2ccccc2[nH]1)c1ccc(Cl)cc1	94.9% (active)
O=c1c2ccccc2nc(/C=C/c2ccc([N+](=O)[O-])o2)n1CCCO	98.8% (active)
O=C(c1ccc(S(=O)(=O)c2cccc(Cl)c2)c([N+](=O)[O-])c1)N1CCN(Cc2ccccc2)CC1	53.1% (active)

Compound	inhibition
CN(C1=C(NC(=O)c2ccc(Cl)cc2)C(=O)c2ccccc2C1=O)c1ccccc1	21.3%
Cc1ccc(NC2=C(Cl)C(=O)c3ccccc3C2=O)cc1	-26.5%
COc1ccc(-c2cn(-c3ccc(C)cc3C)c(=S)[nH]2)cc1OC	18.3%
CCCCCn1c(SCCc2ccccc2)nc2c1c(=O)[nH]c(=O)n2C	31.3%
Nc1nc(CCl)nc(Nc2cccc3ccccc23)n1	44.3%
Cn1nc([N+](=O)[O-])nc1Sc1cccc2cccnc12	31.7%
Cc1csc2c(N3CCN(C(=S)Nc4ccc(C(F)(F)F)cc4)CC3)ncnc12	78.5% (active)
CCOc1cc(S(=O)(=O)NCc2ccncc2)ccc1Cl	48.8%
O=C(NCc1ccco1)c1nc2c(nnn2Cc2ccccc2Cl)c(=O)[nH]1	78.4% (active)
Brc1ccccc1OCCCCn1cnc2ccccc21	-10.4%
O=C(CNC(=O)OCc1ccccc1)Oc1cc2oc(=O)cc(-c3ccccc3)c2cc1Cl	83.1% (active)
Cc1cc(C(=O)N/N=C/c2cc(Br)cc(Br)c2OC(=O)c2cccc(F)c2)n[nH]1	75.2% (active)
Cc1cc(Br)ccc1SCC(=O)OC/C(O)=C(\C#N)c1nc2ccccc2[nH]1	106% (active)
O=C(COc1ccc(C(=O)c2ccccc2)cc1)Nc1cccnc1	46.8%
COc1ccc(-n2c(C)c(C(C)=O)c3cc(O)ccc32)cc1	72.1% (active)
S=C(NCCc1ccccc1)Nc1cccc2cnccc12	69.1% (active)
O=c1c2c(nc3c(-c4cccc(Br)c4)c[nH]n13)CCCC2	83% (active)
O=C(NC(NNc1ccc([N+](=O)[O-])cc1)(C(F)(F)F)C(F)(F)F)c1ccc(Cl)cc1	50.3% (active)
COc1ccc(NC(=O)c2c(Nc3ccccc3)sc(C(=O)c3ccc(F)cc3)c2N)cc1	10%
O=c1[nH]c(=O)n(Cc2ccco2)c2c1C(C(F)(F)F)(C(F)(F)F)N=C(c1ccc(F)cc1)N2	90.9% (active)
O=C(O)c1cccc(N/N=C/c2cccs2)c1	-23%
COc1ccc(C2=Nn3c(nnc3-c3ccncc3)SC2)cc1	70.4% (active)
O=C1OCCC1Sc1nnc(-c2ccc(Cl)cc2Cl)o1 (stereo not given)	35.1%
